From PubChem BioAssay (Tox21)
Activity calls are given as the source filed them. Calls come from the whole dose curve; as a rule, active = well fitted curve in the direction sought with a large enough effect in the repeat runs; inconclusive = weak or mixed curves; inactive = flat fitted curve, though single readings scatter.

Experiment: qHTS assay to test for compound auto fluorescence at 535 nm (green) in HEK293 cells (AID 720680)
Conditions: green autofluorescence 485/535 nm; series mostly up to 91.3 µM
Description: U.S. Tox21 Program National Center for Advancing Translational Sciences [NCATS] NIH Chemical Genomics Center [NCGC] U.S. Environmental Protection Agency [EPA] National Institutes of Environmental Health Sciences [NIEHS] National Toxicology Program [NTP] U.S. Food and Drug Administration [FDA] Tox21 Assay Overview: Compound auto fluorescence often interferes with screening of the compound library against various biological targets and signaling pathways. Some of these compounds may have fluorophoric properties. Such properties may interfere with the assay outputs resulting in false positives and/or negatives. To decrease such complications and ensure the compound activities are relevant in terms of biological response, the Tox21 10K compound library was screened for auto fluorescence. From the fluorophores used as reporter signals in our screening assays, the auto fluorescence equivalencies of compounds against three fluorophores have been evaluated: Triamterene, Fluorescein and Rose Bengal sodium for blue, green and red fluorescence, respectively. The fluorescence intensities were measured using Excitation/Emission wavelengths at 405/460nm, 485/535nm and 540/590nm for blue, green and red labels, respectively. This assay includes the green fluorescence data.
Tox21 Assay Protocol Summary: 2,000 HEK293 cells in 5 uL of culture medium containing 10% dialyzed FBS per well were dispensed into black wall/clear bottom 1536-well plates using a Multidrop Combi Dispenser (Thermo Scientific). The assay plates were incubated for 4-5 hr at 37C to allow cell attachment to the well bottom, followed by the transfer of 23 nL compound or DMSO vehicle by a pintool work station (Kalypsys, San Diego, CA). After the assay plates were incubated overnight at 37C and 5% CO2, fluorescence intensities in the assay plates were measured by an Envision (PerkinElmer, Shelton, CT) plate reader using three labels for measuring blue, green and red fluorescence at […] 460, 535 and 590nm respectively.

| SMILES | outcome |
| --- | --- |
| O=[N+]([O-])c1cccc2ccccc12 | inactive |
| Cc1cc(Cl)ccc1OCCCC(=O)O | inactive |
| COc1ccc(C=O)cc1 | inactive |
| c1nc[nH]n1 | inactive |
| Nc1cccnc1 | inactive |
| C#CCOS(=O)OC1CCCCC1Oc1ccc(C(C)(C)C)cc1 (stereo not given) | inactive |
| Nc1ccncc1 | inactive |
| CCc1cccc(CC)c1N(COC)C(=O)CCl | inactive |
| CC(C)c1ccc(CO)cc1 | inactive |
| c1ccc(-c2cccc(-c3ccccc3)c2)cc1 | inactive |
| C[C@]12CCC(=O)C[C@@H]1CC[C@@H]1[C@@H]2CC[C@]2(C)[C@@H](O)CC[C@@H]12 | inactive |
| CCOc1cc(Oc2ccc(C(F)(F)F)cc2Cl)ccc1[N+](=O)[O-] | inactive |
| CCC(=O)O[C@H]1CC[C@H]2[C@@H]3CCC4=CC(=O)CC[C@]4(C)[C@H]3CC[C@]12C | inactive |
| CCCCCCCCC(=O)NCc1ccc(O)c(OC)c1 | inactive |
| C=CCc1ccc2c(c1)OCO2 | inactive |
| O=C1C=CC(=O)C=C1 | inactive |
| O=C(O)CC[N+](=O)[O-] | inactive |
| CCOC(=O)C(C)OC(=O)c1cc(Oc2ccc(C(F)(F)F)cc2Cl)ccc1[N+](=O)[O-] (stereo not given) | inactive |
| CCOCN(C(=O)CCl)c1c(C)cccc1CC | inactive |
| N#Cc1cc(Br)c(O)c(Br)c1 | inactive |

| SMILES | outcome |
| --- | --- |
| Oc1cc(Cl)c(Cl)cc1Cl | inactive |
| CCC(CC)Nc1c([N+](=O)[O-])cc(C)c(C)c1[N+](=O)[O-] | inactive |
| C#C[C@]1(O)CC[C@H]2[C@@H]3CCC4=CC(=O)CC[C@]4(C)[C@H]3CC[C@@]21C | inactive |
| CC(C)C(=O)OCC(C)(C)C(OC(=O)C(C)C)C(C)C (stereo not given) | inactive |
| ClC1C(Cl)C(Cl)C(Cl)C(Cl)C1Cl (stereo not given) | inactive |
| COP(=S)(OC)Oc1ccc([N+](=O)[O-])cc1 | inactive |
| O=Cc1ccco1 | inactive |
| O=C(Nc1ccc(Br)cc1)c1cc(Br)cc(Br)c1O | inactive |
| CCN(CC)C(=O)/C(Cl)=C(\C)OP(=O)(OC)OC | inactive |
| CCCCC(CC)COC(=O)Cl (stereo not given) | inactive |
| CC(C)(C)c1ccccc1O | inactive |
| c1cc(OCC2CO2)ccc1Cc1ccc(OCC2CO2)cc1 (stereo not given) | inactive |
| NNC(=S)NN | inactive |
| CC(O)CCO (stereo not given) | inactive |
| O=C(O)C(F)(F)C(F)(F)C(F)(F)C(F)(F)C(F)(F)C(F)(F)C(F)(F)F | inactive |
| c1ccc(N=Nc2ccccc2)cc1 | inactive |
| CCC(C)c1cc([N+](=O)[O-])cc([N+](=O)[O-])c1O (stereo not given) | inactive |
| O=P(Oc1ccccc1)(Oc1ccccc1)Oc1ccccc1 | inactive |
| S=C1NCCN1 | inactive |
| CCCCCc1cc(O)cc(O)c1 | inactive |
